# Assay results: PubChem BioAssay (NCI)
# This is part of a sample that, as a whole, favours compounds with a hit. Of some 79,000 tested, about 15% had one in any assay. A number with no mark means an inactive call. The source made the active and inactive calls. Rule as the data show it: active = growth inhibition above about 70%; inactive = the rest.
# Experiments:
# [1] = NCI Yeast Anticancer Drug Screen. Data for the rad50 strain (AID 155);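 also: 0% = growth of vehicle-only cultures of the same strain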; conditions: S. cerevisiae rad50 strain growth inhibition, active compounds read high
# Outline: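 Cells are treated with compound, grown, and their growth is then scored against vehicle-only cultures of the same repair-deficient yeast strain.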
# [2] = NCI Yeast Anticancer Drug Screen. Data for the mec2-1 strain (AID 157); conditions: S. cerevisiae mec2-1 strain, active compounds read high
# Outline: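 Strain: mec2-1 (DNA repair/cell cycle alteration). Compound exposure, then growth measured; inhibition expressed relative to vehicle.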
# [3] = NCI Yeast Anticancer Drug Screen. Data for the sgs1 mgt1 strain (AID 161);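 also: 0% = growth of cultures given vehicle only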; conditions: S. cerevisiae sgs1 mgt1 strain, active compounds read high
# Outline: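 Inhibition of yeast growth, normalised to vehicle-treated controls, is reported for a strain bearing genetic alterations in DNA damage repair.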
# [4] = NCI Yeast Anticancer Drug Screen. Data for the cln2 rad14 strain (AID 165);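 also: 0% = growth equal to vehicle treated cultures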; conditions: S. cerevisiae cln2 rad14 strain, active compounds read high
# Outline: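 Compounds are applied to the cln2 rad14 yeast strain, and growth is then compared with that of vehicle-treated cultures to give inhibition.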
# [5] = NCI Yeast Anticancer Drug Screen. Data for the bub3 strain (AID 167); conditions: S. cerevisiae bub3 mutant strain, active compounds read high
# Outline: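 Part of a panel of yeast mutants defective in DNA damage repair or cell cycle regulation. Each strain is grown with compound, and inhibition is calculated relative to solvent-treated cultures.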
# [6] = NCI Yeast Anticancer Drug Screen. Data for the mlh1 rad18 strain (AID 175); conditions: S. cerevisiae mlh1 rad18 strain growth inhibition, active compounds read high
# Outline: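 Read-out is yeast growth inhibition, calculated against vehicle-only controls. The compound was applied to a strain engineered with DNA damage repair alterations.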
# [7] = at 5.0 µM (retest, dose inferred, filed as 0.5)
# [8] = at 50.0 µM (retest, dose inferred, filed as 5.0)
Compound,"growth inhibition [1, 7]","growth inhibition [1, 8]",growth inhibition ([1]; at 50.0 µM),"growth inhibition [2, 7]","growth inhibition [2, 8]",growth inhibition ([2]; at 50.0 µM),"growth inhibition [3, 7]","growth inhibition [3, 8]",growth inhibition ([3]; at 50.0 µM),"growth inhibition [4, 7]","growth inhibition [4, 8]",growth inhibition ([4]; at 50.0 µM),"growth inhibition [5, 7]","growth inhibition [5, 8]",growth inhibition ([5]; at 50.0 µM),"growth inhibition [6, 7]","growth inhibition [6, 8]",growth inhibition ([6]; at 50.0 µM)
COc1ccc(/C(C#N)=C/c2ccncc2)cc1,1%,28%,73.2% (active),-49%,14%,39.2%,-2%,28%,68%,4%,23%,46.4%,7%,67%,77.4% (active),-3%,28%,51.3%
O=[N+]([O-])CC(O)c1ccccc1Cl (configuration not stated),90% (active),98% (active),99.3% (active),5%,99% (active),99.7% (active),-15%,99% (active),99.5% (active),-4%,98% (active),98.7% (active),16%,98% (active),99.4% (active),30%,99% (active),99.2% (active)
COc1cc(O)c2c(c1)C(O)C(O)CC1OC1C(=O)/C=C/CC(C)OC2=O (configuration not stated),80% (active),98% (active),91.5% (active),59%,99% (active),93.3% (active),64%,99% (active),93.1% (active),61%,99% (active),92.2% (active),79% (active),99% (active),92% (active),81% (active),98% (active),92% (active)
N#Cc1cn(-c2c3ccccc3nc3ccccc23)c(=O)[nH]c1=O,16%,67%,58.4%,-9%,52%,39.9%,3%,30%,49.6%,21%,70% (active),48.3%,15%,59%,21.8%,14%,77% (active),76.2% (active)
O=C(Cc1nc2ccc([N+](=O)[O-])cc2[nH]c1=O)C(=O)Nc1cc(Cl)c(Cl)cc1Cl,-16%,-2%,8.05%,-16%,-7%,-5.45%,-7%,-15%,-6.05%,-25%,-6%,6.65%,-16%,2%,23.9%,-4%,-13%,26.1%
O=C1Nc2ccccc2C(=O)C1(Cc1ccccc1)C(=O)c1ccccc1 (configuration not stated),14%,26%,97% (active),-1%,-9%,97.2% (active),11%,25%,97.5% (active),-1%,10%,97.5% (active),11%,12%,97.5% (active),4%,33%,97.4% (active)
CN(C)c1ccc(C(c2cc3c(cc2O)OCO3)N2CCCC2)cc1 (configuration not stated),7%,99% (active),99.2% (active),15%,99% (active),99.4% (active),-3%,99% (active),99.2% (active),-3%,99% (active),99.1% (active),0%,99% (active),99.4% (active),-7%,99% (active),99.2% (active)
CCCCCCCCCCCC1=NCC(C)N1 (configuration not stated),-39%,26%,71.9% (active),2%,27%,-2.95%,-3%,1%,28.6%,-46%,-5%,44.4%,0%,36%,45%,-29%,15%,46%
O=C(c1ccccc1)c1ccc2c(c1)CCCC2,-4%,-14%,76.5% (active),-12%,-23%,60.2%,-5%,-6%,76.8% (active),-5%,-48%,19.6%,2%,49%,69.7%,0%,-29%,71.4% (active)
O=C1OC(C2OC(=O)C(=O)C2C(=O)c2ccc(Cl)c(Cl)c2)C(C(=O)c2ccc(Cl)c(Cl)c2)C1=O (configuration not stated),7%,97% (active),94.5% (active),10%,93% (active),63.8%,14%,97% (active),74.3% (active),4%,84% (active),34.5%,-34%,92% (active),55.2%,12%,98% (active),96.2% (active)
C/C=C/C=N/N(c1nnc(-c2ccccc2)c(-c2ccccc2)n1)S(=O)(=O)c1ccc(C)cc1,58%,58%,92.2% (active),29%,29%,91.3% (active),36%,36%,90.1% (active),38%,38%,90% (active),52%,52%,92.3% (active),34%,34%,91.5% (active)
COc1ccc(N=Nc2ccc3oc(=O)c(C(=O)Nc4ccc(Cl)cc4)cc3c2)cc1,29%,98% (active),98.5% (active),16%,98% (active),98.9% (active),0%,98% (active),98.3% (active),16%,98% (active),98.3% (active),14%,97% (active),98.8% (active),33%,99% (active),98.7% (active)
ClCc1nc2ccccc2c2ccccc12,15%,50%,73.8% (active),22%,26%,20.8%,7%,21%,55.9%,10%,13%,-28.2%,20%,67%,61.1%,12%,43%,83.5% (active)
CC(=O)O[C@H]1CC[C@]2(C)C34OC3C[C@]3(C)[C@@H](C(C)=O)CC[C@H]3[C@]43C=C[C@@]2(C1)C1C(=O)OC(=O)C13 (some centres not stated),10%,60%,88.2% (active),6%,45%,89.9% (active),5%,48%,75.9% (active),0%,34%,84.2% (active),2%,42%,92.4% (active),-2%,85% (active),93.2% (active)
[Cu+2].c1ccc2n[nH]nc2c1,99% (active),99% (active),98.8% (active),99% (active),99% (active),99.3% (active),98% (active),99% (active),98.5% (active),70% (active),99% (active),98.3% (active),96% (active),99% (active),98.6% (active),99% (active),99% (active),98.7% (active)
CCc1cc(-c2ccco2)c(C#N)c(=S)n1C1OC(COC(C)=O)C(OC(C)=O)C(OC(C)=O)C1OC(C)=O (configuration not stated),-2%,-6%,3.05%,-15%,-7%,8.2%,-1%,6%,-19.4%,4%,22%,8.6%,7%,21%,-0.25%,-14%,5%,34.1%
Nc1ccccc1CC(c1c[nH]c2ccccc12)c1c[nH]c2ccccc12,4%,7%,94% (active),1%,17%,95% (active),1%,10%,94.4% (active),93% (active),-7%,90.5% (active),2%,26%,93% (active),4%,27%,93.8% (active)
C/C(CCC1CCc2ccccc2C1)=N\NC(N)=O (configuration not stated),-11%,-8%,32.2%,-4%,0%,12.3%,1%,5%,6.2%,-42%,-13%,-1.45%,0%,-2%,11.4%,-8%,-10%,-6.5%
CCCCCOC(=O)C1C(=O)CC(c2ccccc2)C1c1ccccc1 (configuration not stated),1%,79% (active),92.2% (active),-1%,63%,16.6%,-4%,67%,56.1%,0%,76% (active),63.9%,-5%,72% (active),45.5%,0%,85% (active),68.6%
